Where “and” joins values, the source holds several entries; their conditions need not be identical. Equal entries are not always repeated. Inconclusive results are not listed. Calls of active or inactive are those of the source. Unless noted, calls come from the whole dose curve; as a rule, active = well fitted cell-killing curve with a large enough effect; inconclusive = small, poorly fitted or top-dose-only effect; inactive = flat fitted curve, though single readings scatter.
Assays:
[1] = Cell Viability - LYMP2-013 (AID 970);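 note: series mostly up to about 92 µM; 0% = DMSO only and full inhibition = tetraoctylammonium bromide control; nearly all actives have a fitted effect of over 55% in size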
Method in brief: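 Acute toxicity was measured in human lymphoblastoid cells (2500/well) exposed to compound titrations for 24 hr, with ATP luminescence (CellTiter-Glo) as read-out and AC50 fitted by Hill equation.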

[2] = Cell Viability - LYMP2-015 (AID 971);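 note: 0% = DMSO only and full effect = 92 µM tetraoctylammonium bromide; nearly all actives have a fitted effect of over 55% in size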
Method in brief: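 Acute toxicity was scored as a concentration-dependent drop in intracellular ATP in lymphoblastoid cells after 24 hr compound exposure in complete medium. Detection used CellTiter-Glo luciferase luminescence.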

[3] = Cell Viability - LYMP2-017 (AID 972); note: series mostly up to about 92 µM; % is set by controls: 0 for no effect and ±100 for the full control effect; nearly all actives have a fitted effect of over 55% in size
Method in brief: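 Steps: plate 2500 lymphoblastoid cells per well; incubate 5 hr at 37 C; add compound across a concentration series and incubate 24 hr at 37 C; add CellTiter-Glo and read luminescence after 30 min at room temperature; fit Hill curves for AC50.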

[4] = Cell Viability - LYMP2-019 (AID 973);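 note: 0% = DMSO alone and full effect = 92 µM tetraoctylammonium bromide; nearly all actives have a fitted effect of over 55% in size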
Method in brief: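 Cells plated at 2500/well and allowed 5 hr at 37 C before compound addition. After 24 hr incubation, CellTiter-Glo reagent was added, plates sat 30 min at room temperature, and luminescence was recorded.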

[5] = Cell Viability - LYMP2-021 (AID 974)
Method in brief: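 Concentration-response cytotoxicity in a human lymphoblastoid line: 24 hr treatment at 37 C in complete culture medium, tetraoctylammonium bromide as positive control, luminescent ATP quantitation as viability measure.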

[6] = Cell Viability - LYMP2-023 (AID 975)
Method in brief: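 Concentration-dependent drop in intracellular ATP measures acute cytotoxicity in a human lymphoblastoid line treated for 24 hours in complete culture medium. AC50 values are taken from Hill-equation fits of qHTS data.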

[7] = Cell Viability - LYMP2-025 (AID 976);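 note: series mostly up to about 92 µM; plate controls were DMSO only for no effect and tetraoctylammonium bromide control for full effect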
Method in brief: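 In qHTS format, LYMP2-025 lymphoblastoid cells in complete culture medium received compound for 24 hr; ATP-based CellTiter-Glo signal gave viability, with AC50 derived by Hill equation.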

[8] = Cell Viability - LYMP2-002 (AID 977);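 note: series mostly up to about 92 µM; compound exposure lasted 24 h at 37 °C; plate controls were DMSO only for no effect and 92 µM tetraoctylammonium bromide for full effect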
Method in brief: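 Human lymphoblastoid LYMP2-002 cells, 2500 per well, exposed to compounds for 24 h at 37 C in complete medium; viability read as intracellular ATP by CellTiter-Glo luminescence, AC50 from Hill fits.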

[9] = Cell Viability - LYMP2-006 (AID 978); note: series mostly up to about 92 µM; % is set by controls: 0 for no effect and ±100 for the full control effect; nearly all actives have a fitted effect of over 60% in size
Method in brief: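 In this cytotoxicity screen, the human lymphoblastoid line grew in complete medium with test compounds for 24 hr at 37 C. Cellular ATP served as the viability signal.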

[10] = Cell Viability - LYMP2-007 (AID 979);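 note: cells exposed to compound for 24 h before reading; 0% = DMSO only and the negative end = 92 µM tetraoctylammonium bromide; nearly all actives have a fitted effect of over 60% in size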
Method in brief: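 Acute toxicity is scored as a concentration-dependent fall in intracellular ATP in human lymphoblastoid cells treated 24 hr at 37 C, measured by luciferase luminescence; Hill-equation modelling yields AC50.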

[11] = Cell Viability - LYMP2-010 (AID 981)
Method in brief: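 Acute toxicity is scored as a concentration-dependent loss of cellular ATP in human lymphoblastoid cells after 24 hr compound exposure in complete medium. Tetraoctylammonium bromide is the positive control.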

[12] = Cell Viability - LYMP2-012 (AID 982)
[13] = Cell Viability - LYMP2-014 (AID 983);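 note: series mostly up to about 92 µM; plate controls were DMSO only for no effect and 92 µM tetraoctylammonium bromide for full effect; nearly all actives have a fitted effect of over 50% in size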
Method in brief: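 Decrease in intracellular ATP after 24 hr treatment at 37 C, measured by luciferase luminescence, indicated cytotoxicity. Concentration-response data were fitted with the standard Hill equation to give AC50.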

[14] = Cell Viability - LYMP2-016 (AID 984)
Method in brief: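 Concentration-dependent ATP depletion measured in LYMP2-016 lymphoblastoid cells, 24 h, 37 C; luciferase-based luminescent detection; Hill-equation AC50.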

[15] = Cell Viability - LYMP2-018 (AID 985);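 note: compound exposure lasted 24 hr at 37 °C; plate controls were DMSO only for no effect and tetraoctylammonium bromide at 92 µM for full effect; nearly all actives have a fitted effect of over 50% in size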
Method in brief: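 Acute cytotoxicity is scored as a concentration-dependent drop in intracellular ATP after 24 hr exposure of the lymphoblastoid line in complete culture medium, measured by luciferase luminescence. Potency is expressed as AC50 from Hill modelling.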

[16] = Cell Viability - LYMP2-020 (AID 986)
Method in brief: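 Acute cytotoxicity in a human lymphoblastoid line is scored as a concentration-dependent fall in cellular ATP after 24 hr at 37 C in complete medium. The positive control is tetraoctylammonium bromide, and potency is given as Hill-fit AC50.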

[17] = Cell Viability - LYMP2-022 (AID 987)
Method in brief: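 Acute toxicity in a human lymphoblastoid line is scored as decreased intracellular ATP after 24 hr compound treatment at 37 C. ATP is measured by CellTiter-Glo luminescence; curves are fitted with the Hill equation to give AC50.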

[18] = Cell Viability - LYMP2-024 (AID 988);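 note: plate controls were DMSO only for no effect and 92 µM tetraoctylammonium bromide for full effect; nearly all actives have a fitted effect of over 60% in size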
Method in brief: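 Acute toxicity is measured as concentration-dependent loss of intracellular ATP in a human lymphoblastoid line treated 24 hours at 37 C. Luciferase luminescence quantifies ATP; AC50 values come from standard Hill-equation modelling.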

[19] = Cell Viability - LYMP2-026 (AID 989); note: % is set by controls: 0 for no effect and ±100 for the full control effect; nearly all actives have a fitted effect of over 50% in size
Method in brief: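 Concentration-dependent loss of intracellular ATP in human lymphoblastoid cells after 24 hr at 37 C, quantified by luciferase luminescence. AC50 derived from standard Hill equation.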

[20] = Cell Viability - LYMP1-002 - Assay at 24 hr (AID 993); note: % is set by controls: 0 for no effect and ±100 for the full control effect
Method in brief: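 qHTS, LYMP1-002 lymphoblastoid, 24 h cpd, 37 C, CellTiter-Glo ATP luminescence; AC50 via Hill eq.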

[21] = Cell Viability - LYMP1-002 - Assay at 40 hr (AID 994);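 note: 0% = DMSO only and full inhibition = 92 µM tetraoctylammonium bromide; nearly all actives have a fitted effect of over 60% in size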
Method in brief: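 Viability in the human lymphoblastoid line was measured as intracellular ATP via CellTiter-Glo after 40 hr compound exposure. Tetraoctylammonium bromide served as positive control.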

[22] = molecular target: Estrogen receptor (Homo sapiens) (UniProt P03372); test: qHTS assay for small molecule antagonists of estrogen receptor alpha signaling (AID 588513; active = well fitted curve in the direction sought with a large enough effect in the signal ratio, with a control signal flat, not every such curve was filed as active; the % refers to the signal ratio; note: % is set by controls: 0 for no effect and ±100 for the full control effect)
Method in brief: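 Antagonist-mode qHTS in ER-alpha-UAS-bla HEK 293 cells: compound titration, 0.5nM estradiol for 18 h, CCF4 fluorescence, Hill-derived IC50.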

[23] = molecular target: Estrogen receptor (Homo sapiens) (UniProt P03372); test: qHTS assay for small molecule agonists of estrogen receptor alpha signaling (AID 588514; calls by dose curve; note: potency is the fitted concentration of half-maximal effect; nearly all actives have a fitted effect of over 70% in size)
Method in brief: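 Reporter-gene assay. […] controls beta-lactamase in HEK 293 GripTite cells; after 18 hrs with compound, CCF4 substrate is added for 2 hrs and fluorescence is read.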

[24] = molecular target: Bile acid receptor (Homo sapiens) (UniProt Q96RI1); test: qHTS assay for small molecule antagonists of farnesoid X receptor signaling (AID 588526; calls by dose curve; note: % is set by controls: 0 for no effect and ±100 for the full control effect)
Method in brief: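 Antagonist mode: titrated compounds tested against chenodeoxycholic acid stimulation (normalized to 50 uM CDCA and DMSO) in GeneBLAzer HEK293T cells for 16 h. Beta-lactamase read by CCF4 fluorescence; IC50 from Hill fits.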

[25] = molecular target: Glucocorticoid receptor (Homo sapiens) (UniProt P04150); test: qHTS assay for small molecule agonists of glucocorticoid receptor signaling (AID 588532; active = well fitted curve in the direction sought with a large enough effect in the signal ratio, with a control signal flat; the % refers to the signal ratio;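 note: 100% = dexamethasone at 0.1 µM and 0% = DMSO only wells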); settings: HeLa MMTV-bla, beta-lactamase ratio, agonist, 18 h; stronger effect = higher value; percent of dexamethasone control, DMSO zero
Method in brief: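 Cells were plated and rested 3-5 h at 37 C, compounds were added in titration and incubated 18 h, then CCF4 substrate was loaded for 2 h at RT before reading blue/green fluorescence. EC50 came from Hill-equation fitting.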

Sequence of Glucocorticoid receptor (Homo sapiens) (P04150 whole entry, looked up): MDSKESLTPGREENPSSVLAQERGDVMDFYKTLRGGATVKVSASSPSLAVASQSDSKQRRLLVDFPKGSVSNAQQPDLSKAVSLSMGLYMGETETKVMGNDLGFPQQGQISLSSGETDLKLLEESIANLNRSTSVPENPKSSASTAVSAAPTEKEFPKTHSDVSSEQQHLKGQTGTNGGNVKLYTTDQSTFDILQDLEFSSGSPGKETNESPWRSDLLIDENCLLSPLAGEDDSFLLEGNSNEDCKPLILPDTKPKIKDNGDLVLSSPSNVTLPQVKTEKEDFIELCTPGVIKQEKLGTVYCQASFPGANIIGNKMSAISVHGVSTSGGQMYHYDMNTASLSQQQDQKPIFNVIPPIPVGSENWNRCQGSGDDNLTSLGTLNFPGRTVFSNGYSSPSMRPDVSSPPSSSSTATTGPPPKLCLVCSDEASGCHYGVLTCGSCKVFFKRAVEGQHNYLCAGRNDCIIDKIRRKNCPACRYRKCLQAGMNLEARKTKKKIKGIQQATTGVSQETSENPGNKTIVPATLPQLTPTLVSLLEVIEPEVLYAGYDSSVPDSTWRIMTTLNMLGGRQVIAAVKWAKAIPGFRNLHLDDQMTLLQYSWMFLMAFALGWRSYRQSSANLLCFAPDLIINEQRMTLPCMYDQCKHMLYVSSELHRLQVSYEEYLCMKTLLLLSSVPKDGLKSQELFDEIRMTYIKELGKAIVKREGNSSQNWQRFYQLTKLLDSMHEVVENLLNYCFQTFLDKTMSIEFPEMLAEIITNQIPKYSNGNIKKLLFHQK
Sequence of Estrogen receptor (Homo sapiens) (P03372 whole entry, looked up): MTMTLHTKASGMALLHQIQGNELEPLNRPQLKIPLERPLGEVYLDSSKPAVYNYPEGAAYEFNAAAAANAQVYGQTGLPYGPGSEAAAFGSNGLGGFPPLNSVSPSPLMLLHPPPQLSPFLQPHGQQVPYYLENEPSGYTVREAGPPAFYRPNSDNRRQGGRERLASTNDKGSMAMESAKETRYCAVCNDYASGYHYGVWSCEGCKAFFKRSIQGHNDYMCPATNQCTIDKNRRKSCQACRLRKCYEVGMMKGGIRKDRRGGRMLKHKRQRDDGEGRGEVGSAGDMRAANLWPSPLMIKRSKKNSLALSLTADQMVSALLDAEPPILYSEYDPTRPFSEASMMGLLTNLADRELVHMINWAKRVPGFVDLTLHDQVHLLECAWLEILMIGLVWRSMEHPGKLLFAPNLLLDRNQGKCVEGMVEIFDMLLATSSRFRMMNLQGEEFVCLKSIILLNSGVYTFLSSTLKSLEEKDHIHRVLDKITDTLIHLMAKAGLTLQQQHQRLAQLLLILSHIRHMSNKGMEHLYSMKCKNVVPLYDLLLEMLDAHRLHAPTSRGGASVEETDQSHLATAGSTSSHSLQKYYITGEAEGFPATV
Sequence of Bile acid receptor (Homo sapiens) (Q96RI1 whole entry, looked up): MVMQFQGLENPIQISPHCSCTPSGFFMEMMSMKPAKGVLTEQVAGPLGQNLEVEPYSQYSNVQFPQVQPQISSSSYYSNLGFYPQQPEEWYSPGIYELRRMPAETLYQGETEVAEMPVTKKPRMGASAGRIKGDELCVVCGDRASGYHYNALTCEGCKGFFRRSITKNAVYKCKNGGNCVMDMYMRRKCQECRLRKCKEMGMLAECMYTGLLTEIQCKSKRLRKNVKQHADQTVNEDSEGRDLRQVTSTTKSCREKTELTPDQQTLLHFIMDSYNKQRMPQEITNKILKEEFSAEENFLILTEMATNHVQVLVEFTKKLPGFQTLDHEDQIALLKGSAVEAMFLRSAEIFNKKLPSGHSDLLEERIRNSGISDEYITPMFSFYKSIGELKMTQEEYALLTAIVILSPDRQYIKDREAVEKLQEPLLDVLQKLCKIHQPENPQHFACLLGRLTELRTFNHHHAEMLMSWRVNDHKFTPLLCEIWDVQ

CC(CCC(=O)O)(c1ccc(O)cc1)c1ccc(O)cc1
inactive: Potency [1] | Potency [2] | Potency [3] | Potency [4] | Potency [5] | Potency [6] | Potency [7] | Potency [8] | Potency [9] | Potency [10] | Potency [11] | Potency [12] | Potency [13] | Potency [14] | Potency [15] | Potency [16] | Potency [17] | Potency [18] | Potency [19] | Potency [20] | Potency [21] | outcome [22] | Potency [24] | activation [25] 3.51% and -3.34%
active: Potency [23] 12.6 µM
